We go through eight compounds from PubChem BioAssay (Tox21).

SMILES strings stand for the structures. Values joined by “and” are separate entries in the source; they are usually repeats but may differ in a detail not shown here. Equal entries are not always repeated. A number with no mark means an inactive call. Records with an inconclusive call do not appear. Active and inactive are the calls of the source. Unless noted, calls follow the shape of the dose curve; as a rule, active = well fitted curve in the direction sought with a large enough effect in the repeat runs; inconclusive = weak or mixed curves; inactive = no such curve, though single readings can be large; an effect the other way counts as inactive or inconclusive.

Assay [1] is described as follows: qHTS assay to identify small molecule agonists of the estrogen receptor alpha (ER-alpha) signaling pathway in the presence of an antagonist - cell viability counter screen (AID 1259386).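 Also: cells exposed to compounds for 22 h at 37 °C before the viability read; nearly all actives have a fitted effect of over 30% in size.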 Also: potency is read from the fitted curve at half-maximal effect. In short, it runs like this: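 In this counter screen, compound effects on VM7Luc4E2 viability were tested in the presence of the antagonist ICI-182,780 at 10.0nM final. Compounds were dosed at 15 concentrations, exposure lasted 22hr, and the CellTiter-Fluor signal was read.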

The target of assay [2] is Progesterone receptor (Homo sapiens) (UniProt P06401). Briefly: qHTS assay to identify small molecule agonists of the progesterone receptor (PR) signaling pathway (AID 1346784; calls by dose curve; also: nearly all actives have a fitted effect of over 30% in size). In short, it runs like this:
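Compounds were tested for PR agonism in HEK 293T cells bearing a beta-lactamase gene under UAS control. Treatment lasted 16 hr at 37C; signal came from fluorescence of a FRET substrate.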
(In general: In qHTS, concentration-response curves come from the screen itself.)

The target is the same in assay [3]. The experiment in a line: qHTS assay to identify small molecule antagonists of the progesterone receptor (PR) signaling pathway (AID 1346795; active = well fitted inhibition curve with a large enough effect in the signal ratio in the repeat runs, not every such curve was filed as active; the % refers to the signal ratio). In short, it runs like this: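 In HEK293T cells bearing the PR-UAS-bla reporter, compound effects on promegestone-driven (1 nM) beta-lactamase expression are assessed after 16 hr using a fluorescent FRET substrate incubated 2 hr at room temperature.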

The nature of assay [4]: qHTS assay to identify small molecule agonists of the TGF-beta/Smad signaling pathway - cell viability counter screen (AID 1346829). Also: top concentration of the series differs between compounds; nearly all actives have a fitted effect of over 45% in size. In short, it runs like this:
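Tox21 qHTS format: SBE-bla HEK 293T cells treated with DMSO-dissolved compounds for 5 hr; CellTiter-Glo luminescence after 30 min at room temperature.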

The nature of assay [5]: qHTS assay to identify small molecule agonists of the TGF-beta/Smad signaling pathway (AID 1346859; active = well fitted activation curve with a large enough effect in the signal ratio in the repeat runs, not every such curve was filed as active; the % refers to the signal ratio; also: series mostly up to about 77 µM). In short, it runs like this:
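Each well held 4,000 SBE-bla HEK 293T cells incubated overnight before compound addition; 5 hr later the cleavable FRET substrate went on for 2 hr at room temperature, and fluorescence was read at two emissions.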

The target in assay [6] is Thyrotropin-releasing hormone receptor (Homo sapiens) (UniProt P34981). Briefly: qHTS assay to identify small molecule antagonists of the thyrotropin-releasing hormone receptor (TRHR) signaling pathway (AID 1346877; active = well fitted inhibition curve with a large enough effect in the repeat runs, not every such curve was filed as active; also: series mostly up to about 51 µM). In short, it runs like this:
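Kinetic fluorescence (3 min, 1 s resolution) following stimulation with TRH at 1 nM final; HEK293 cells bearing human TRHR; 5 min compound preincubation at RT; concentration-response over 15 points, triplicates.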

Assay [7] has the same target. Briefly: qHTS assay to identify small molecule agonists of the thyrotropin-releasing hormone receptor (TRHR) signaling pathway (AID 1346891; calls by dose curve; also: series mostly up to about 58 µM). In short, it runs like this:
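Screening of agonists relied on calcium signalling in HEK293 cells expressing human TRHR: dye loading 2 h at 37 °C preceded compound addition and a 3-min fluorescence time course.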

The nature of assay [8]: Human pregnane X receptor (PXR) small molecule agonists, qHTS cell viability counter screen (AID 1346977). Also: nearly all actives have a fitted effect of over 50% in size. Also: potency is read from the fitted curve at half-maximal effect. In short, it runs like this:
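Tox21 qHTS format; PXR-Luc HepG2, 2,000/well, charcoal-stripped FBS 5%. Cpd exposure 24hr. Read: CellTiter-Fluor fluorescence, multiplexed with luciferase.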

The nature of assay [9]: Caspase-3/7 induction in HepG2 cells by small molecules, qHTS assay (AID 1346978). Also: nearly all actives have a fitted effect of over 15% in size. In short, it runs like this: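 Caspase-3/7 induction was measured by Caspase-Glo 3/7 luminescence (30 min, room temperature) after a 17 hr compound exposure of wild-type HepG2 cells seeded at 2,000 per well and pre-incubated 5 hr.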
The nature of assay [10]: Caspase-3/7 induction in CHO-K1 cells by small molecules, qHTS cell viability counter screen (AID 1346979). Also: nearly all actives have a fitted effect of over 35% in size. Also: potency is read from the fitted curve at half-maximal effect. In short, it runs like this:
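CellTiter-Fluor viability check, qHTS format: wild-type CHO-K1, 16hr compound treatment, 1hr reagent incubation, fluorescence read.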

A short description of assay [11]: Caspase-3/7 induction in CHO-K1 cells by small molecules, qHTS assay (AID 1346980). Also: nearly all actives have a fitted effect of over 15% in size. In short, it runs like this: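 Luminescent Caspase-Glo 3/7 read (30min, room temperature) quantified apoptosis induction. Cells were wild-type CHO-K1, treated with compound for 17hr at 37 C and 5% CO2.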
Assay [12] is described as follows: Caspase-3/7 induction in HepG2 cells by small molecules, qHTS cell viability counter screen (AID 1346981). Also: nearly all actives have a fitted effect of over 30% in size. Also: potency is read from the fitted curve at half-maximal effect. In short, it runs like this:
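In this quantitative HTS counter screen, compounds delivered in DMSO were left on unmodified HepG2 cells for 16 hr at 37 C. Viability was then determined fluorometrically with CellTiter-Fluor, in parallel with caspase-3/7 induction in the same wells.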

Assay [13] addresses Nuclear receptor subfamily 1 group I member 2 (Homo sapiens) (UniProt O75469). The experiment in a line: Human pregnane X receptor (PXR) small molecule agonists, qHTS assay (AID 1346982). Also: nearly all actives have a fitted effect of over 35% in size. In short, it runs like this:
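Reporter HepG2 cells expressing PXR-Luc are cultured in charcoal-stripped FBS (5%), treated with compounds for 24 hr at 37 C, and assayed by ONE-Glo luminescence after 30 min at room temperature.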

For assay [14], the target named is Acetylcholinesterase (Homo sapiens) (UniProt P22303). The experiment in a line: Acetylcholinesterase (AChE) small molecule antagonists: colormetric cell-based qHTS assay (AID 1347395; calls by dose curve; also: nearly all actives have a fitted effect of over 30% in size; also: potency is read from the fitted curve at half-maximal effect). In short, it runs like this:
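AChE inhibition read colorimetrically via DTNB–thiocholine in SH-SY5Y cells. Compound 30 min, substrate 90 min, both 37 C.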

The nature of assay [15]: qHTS assay to identify small molecule antagonists of the progesterone receptor (PR) signaling pathway - cell viability counter screen (AID 1346798). Also: nearly all actives have a fitted effect of over 50% in size. Also: potency is read from the fitted curve at half-maximal effect. In short, it runs like this: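 Following a 4 hr attachment, PR-UAS-bla HEK293T cells in charcoal-stripped FBS medium were exposed to compounds with R5020 for 16 hr; CellTiter-Glo was added and luminescence read after 30 min at room temperature.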

Assay [16] is described as follows: qHTS assay to identify small molecule agonists of the progesterone receptor (PR) signaling pathway - cell viability counter screen (AID 1346799; calls by dose curve; also: nearly all actives have a fitted effect of over 45% in size; also: potency is read from the fitted curve at half-maximal effect). In short, it runs like this: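 Here, 3,000 PR-UAS-bla HEK293T cells per well were treated with compounds for 16 hr after a 6 hr preincubation at 37C and 5% CO2; cell viability is the CellTiter-Glo luminescence signal.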

Assay [17] can be described thus: qHTS assay to identify small molecule antagonists of the TGF-beta/Smad signaling pathway - cell viability counter screen (AID 1346824). Also: nearly all actives have a fitted effect of over 50% in size. Also: potency is read from the fitted curve at half-maximal effect. In short, it runs like this:
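Cytotoxicity counter-screen run in the same wells as the beta-lactamase Smad reporter read: CellTiter-Glo luminescence after 30 min at room temperature. HEK 293T SBE-bla cells had 5 hr compound exposure at 37 C with TGF-beta1 (0.25 ng/mL stock).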

Assay [18] concerns the target Nuclear receptor subfamily 1 group I member 2 (Rattus norvegicus) (UniProt Q9R1A7). The experiment in a line: Rat pregnane X receptor (rPXR) activation by small molecules, qHTS assay (AID 1346983). Also: nearly all actives have a fitted effect of over 20% in size. The conditions noted are these: rPXR luciferase reporter cells, One-Glo luminescence, 24 h; hits give high values. In short, it runs like this:
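Luminescent readout (One-Glo luciferase, 30 min room temperature) followed 24 hr compound treatment at 37 C of rPXR cells plated 2,000 per well and preincubated 5hr; qHTS format with compounds delivered in DMSO.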
% is scaled to controls: 0 for no effect and ±100 for the full control effect.

Sequence of Progesterone receptor (Homo sapiens) (P06401 whole entry, looked up): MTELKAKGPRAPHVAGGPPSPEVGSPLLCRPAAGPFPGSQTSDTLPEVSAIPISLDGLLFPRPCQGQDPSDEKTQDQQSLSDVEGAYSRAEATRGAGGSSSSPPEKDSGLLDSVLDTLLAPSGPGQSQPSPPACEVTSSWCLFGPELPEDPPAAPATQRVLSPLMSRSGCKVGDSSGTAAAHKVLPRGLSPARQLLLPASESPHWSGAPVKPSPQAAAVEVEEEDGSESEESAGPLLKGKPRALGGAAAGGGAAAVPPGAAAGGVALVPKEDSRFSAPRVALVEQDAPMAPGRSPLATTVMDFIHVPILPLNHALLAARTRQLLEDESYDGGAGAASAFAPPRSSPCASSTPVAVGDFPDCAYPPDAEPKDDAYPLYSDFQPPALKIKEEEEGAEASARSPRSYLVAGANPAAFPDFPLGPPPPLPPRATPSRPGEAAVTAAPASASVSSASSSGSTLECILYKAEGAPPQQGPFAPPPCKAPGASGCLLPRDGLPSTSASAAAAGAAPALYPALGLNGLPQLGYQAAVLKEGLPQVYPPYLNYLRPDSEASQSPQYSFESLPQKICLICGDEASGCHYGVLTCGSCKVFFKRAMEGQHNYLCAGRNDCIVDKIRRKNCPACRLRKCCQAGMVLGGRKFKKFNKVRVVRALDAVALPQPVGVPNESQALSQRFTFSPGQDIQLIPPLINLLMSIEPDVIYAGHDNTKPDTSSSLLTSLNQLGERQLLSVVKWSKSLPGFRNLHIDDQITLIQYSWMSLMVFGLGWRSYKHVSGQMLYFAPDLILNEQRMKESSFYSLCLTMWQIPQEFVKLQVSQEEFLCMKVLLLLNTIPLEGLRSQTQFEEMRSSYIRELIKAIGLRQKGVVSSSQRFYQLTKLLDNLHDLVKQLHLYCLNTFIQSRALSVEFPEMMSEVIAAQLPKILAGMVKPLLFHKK
Sequence of Thyrotropin-releasing hormone receptor (Homo sapiens) (P34981 whole entry, looked up): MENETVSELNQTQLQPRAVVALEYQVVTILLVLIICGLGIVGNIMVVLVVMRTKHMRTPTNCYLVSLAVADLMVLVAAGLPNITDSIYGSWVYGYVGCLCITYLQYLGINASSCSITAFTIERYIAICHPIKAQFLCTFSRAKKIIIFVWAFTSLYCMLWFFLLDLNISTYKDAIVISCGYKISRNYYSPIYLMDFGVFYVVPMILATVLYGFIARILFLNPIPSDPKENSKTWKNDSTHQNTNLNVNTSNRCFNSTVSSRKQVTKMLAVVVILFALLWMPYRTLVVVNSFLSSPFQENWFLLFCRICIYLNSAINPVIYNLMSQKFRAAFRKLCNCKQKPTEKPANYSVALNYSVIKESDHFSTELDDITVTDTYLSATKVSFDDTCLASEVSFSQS
Sequence of Acetylcholinesterase (Homo sapiens) (P22303 whole entry, looked up): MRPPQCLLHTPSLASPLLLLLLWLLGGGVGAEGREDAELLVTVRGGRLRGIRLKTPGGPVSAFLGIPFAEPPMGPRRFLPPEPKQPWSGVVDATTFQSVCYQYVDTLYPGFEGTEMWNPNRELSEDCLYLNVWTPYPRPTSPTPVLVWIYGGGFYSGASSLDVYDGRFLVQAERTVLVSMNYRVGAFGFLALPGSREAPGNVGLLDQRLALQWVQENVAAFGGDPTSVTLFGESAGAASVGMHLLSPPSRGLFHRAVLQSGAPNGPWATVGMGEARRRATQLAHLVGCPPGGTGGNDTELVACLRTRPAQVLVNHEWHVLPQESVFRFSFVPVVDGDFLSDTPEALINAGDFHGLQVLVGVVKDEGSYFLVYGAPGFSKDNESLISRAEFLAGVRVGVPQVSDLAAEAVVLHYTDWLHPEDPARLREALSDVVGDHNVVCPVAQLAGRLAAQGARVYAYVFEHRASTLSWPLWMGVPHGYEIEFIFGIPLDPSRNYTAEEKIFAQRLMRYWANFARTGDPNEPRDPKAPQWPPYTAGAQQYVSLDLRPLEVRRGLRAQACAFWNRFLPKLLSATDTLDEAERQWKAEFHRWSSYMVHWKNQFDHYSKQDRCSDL
Sequence of Nuclear receptor subfamily 1 group I member 2 (Homo sapiens) (O75469 whole entry, looked up): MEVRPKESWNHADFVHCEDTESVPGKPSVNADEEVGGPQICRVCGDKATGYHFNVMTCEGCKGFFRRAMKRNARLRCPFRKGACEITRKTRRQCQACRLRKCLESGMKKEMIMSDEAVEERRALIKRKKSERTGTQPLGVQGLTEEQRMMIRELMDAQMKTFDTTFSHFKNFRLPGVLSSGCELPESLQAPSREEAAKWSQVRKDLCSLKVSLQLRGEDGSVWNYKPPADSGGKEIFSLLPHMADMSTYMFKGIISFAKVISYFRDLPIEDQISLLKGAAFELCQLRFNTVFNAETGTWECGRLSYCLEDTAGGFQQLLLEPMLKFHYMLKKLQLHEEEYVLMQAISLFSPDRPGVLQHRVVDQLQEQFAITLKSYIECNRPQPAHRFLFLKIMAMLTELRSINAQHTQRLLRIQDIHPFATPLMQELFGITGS
Sequence of Nuclear receptor subfamily 1 group I member 2 (Rattus norvegicus) (Q9R1A7 whole entry, looked up): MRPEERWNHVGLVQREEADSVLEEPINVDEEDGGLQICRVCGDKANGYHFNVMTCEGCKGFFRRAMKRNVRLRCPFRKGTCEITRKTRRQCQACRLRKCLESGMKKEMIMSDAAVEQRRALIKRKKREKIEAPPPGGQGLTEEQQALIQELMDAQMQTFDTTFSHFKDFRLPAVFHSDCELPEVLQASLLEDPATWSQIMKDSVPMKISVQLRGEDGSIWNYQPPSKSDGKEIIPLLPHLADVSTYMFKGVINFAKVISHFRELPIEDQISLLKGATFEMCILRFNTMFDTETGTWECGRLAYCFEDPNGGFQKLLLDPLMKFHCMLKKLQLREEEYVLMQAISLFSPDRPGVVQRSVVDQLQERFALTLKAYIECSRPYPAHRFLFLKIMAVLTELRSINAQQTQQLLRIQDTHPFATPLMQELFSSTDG

Turning to `O=C(O)c1cc(I)cc(I)c1I`, the Potency result in assay [1], in assay [2], in assay [3], in assay [4], in assay [6] and in assay [8] was “inactive” in each case. The Potency entry in [9], in [10], in assay [11], in [12], in assay [13] and in [14] was “inactive” throughout. Besides, the compound was called inactive in assay [5] and in assay [7].

As to `CC(C)(C)N(NC(=O)c1ccc(Cl)cc1)C(=O)c1ccccc1`, the Potency is 4.83 µM (active) in assay [1], 12.1 µM (active) in [10] and 12.1 µM (active) in assay [12]. For the same compound, the Potency entry in assay [2], in assay [15], in assay [16], in assay [4], in assay [6] and in [9] was “inactive” throughout. Besides, the Potency result in assay [11] and in assay [14] was “inactive” throughout. For the same compound, the compound was called inactive in [5].

Consider `CN(C1CCCCC1)C1CCCCC1`, for which the Potency result in assay [1], in [2], in assay [15], in assay [16], in assay [17] and in assay [6] was “inactive” in each case. The Potency result in [8], in assay [9], in assay [10], in assay [11], in assay [12] and in [13] was “inactive” each time. The Potency entry in [14] is “inactive”. The compound was classed as inactive in assay [5] and in [7].

On to `CCCCCCCCCCCC[N+](C)(C)CCOc1ccccc1`, for which the Potency result in assay [1], in assay [2], in assay [6], in assay [11] and in assay [14] was “inactive” throughout. Further, the Potency in assay [15] is 54.5 µM (active) and 13.3 µM (active); in [16], 24.3 µM (active) and 23.7 µM (active); in assay [17], 43.7 µM (active); in [8], 61.1 µM (active); in assay [12], 61.1 µM (active). The call in assay [7] was inactive. Further, the max activation in assay [18] was -6.32%.

As to `O=C([O-])c1ccccn1.O=C([O-])c1ccccn1.O=C([O-])c1ccccn1.[Cr+3]`, the Potency entry in [1], in [2], in [15], in assay [16], in assay [17] and in assay [4] was “inactive” in each case. Besides, the Potency entry in [8], in assay [9], in [11], in assay [13] and in [14] was “inactive” each time. The outcome in assay [5] was inactive.

Take `C[C@H]1[C@@H]2Cc3ccc(O)cc3[C@@]1(C)CCN2C`: the Potency result in assay [1], in [2], in assay [16], in assay [17], in assay [6] and in assay [9] was “inactive” each time. Moreover, the Potency result in assay [11], in [12] and in assay [13] was “inactive” throughout. Besides, the compound was classed as inactive in assay [5] and in assay [7]. The Potency in assay [14] was 15.2 µM (active).

For the compound `Cc1nnc(-c2ccccc2)c(=O)n1N`, the Potency result in [1], in assay [2], in assay [16], in [17], in assay [4] and in assay [6] was “inactive” each time. Moreover, the Potency result in assay [8], in assay [9], in assay [10], in [11], in [12] and in assay [13] was “inactive” each time. The Potency result in [14] is “inactive”. For the same compound, the compound was classed as inactive in assay [5] and in assay [7].

Regarding `CCC[N+](CCC)(CCC)CCC`, the Potency entry in assay [1], in assay [2], in [16], in assay [17], in assay [4] and in assay [6] was “inactive” in each case. Besides, the Potency entry in assay [8], in assay [9], in [10], in assay [11], in assay [12] and in assay [13] was “inactive” in each case. In addition, the result in [5] and in assay [7] was inactive.
